Shown are actives, neighbours in structure and some others; about 3.6% of the full set was active somewhere.
Rango dissoc inh = inhibitors of RanGTP-induced Rango-importin beta complex dissociation | O95149+P62826 | Biochemical FRET Rango-importin beta, RanGTP-induced dissociation | Potency, µM (series often up to 46.1 µM), without a hit: top-dose activity change, negative = inhibition | 340,000 tested, 0.071% active; calls by dose curve; also: potency is read from the fitted curve at half-maximal effect; % of control where 0% means no effect; nearly all actives have a fitted effect of over 45% in size
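FRET read at 45 min, room temperature: inhibitors block the CFP/YFP signal rise when RanGTP (0.6 uM Ran, 2 mM GTP, 0.2 uM RCC1) frees Rango (0.1 uM) from importin beta (0.25 uM). Pre-read after 5 min compound exposure flags interference.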
KAT2A inh = inhibitors of human GCN5L2 histone acetyltransferase; Q92830; GCN5L2 HAT assay, ThioGlo1 CoA-SH fluorescence; Potency, µM (doses to about 58.9 µM), for inactives: at the top dose activity change, negative = inhibition, hits mostly inhibitors; 390,000 tested, 0.21% active; AID 504327; also: potency is read from the fitted curve at half-maximal effect; % is scaled to controls: 0 for no effect and ±100 for the full control effect
Target sequence (Q92830 whole entry, looked up): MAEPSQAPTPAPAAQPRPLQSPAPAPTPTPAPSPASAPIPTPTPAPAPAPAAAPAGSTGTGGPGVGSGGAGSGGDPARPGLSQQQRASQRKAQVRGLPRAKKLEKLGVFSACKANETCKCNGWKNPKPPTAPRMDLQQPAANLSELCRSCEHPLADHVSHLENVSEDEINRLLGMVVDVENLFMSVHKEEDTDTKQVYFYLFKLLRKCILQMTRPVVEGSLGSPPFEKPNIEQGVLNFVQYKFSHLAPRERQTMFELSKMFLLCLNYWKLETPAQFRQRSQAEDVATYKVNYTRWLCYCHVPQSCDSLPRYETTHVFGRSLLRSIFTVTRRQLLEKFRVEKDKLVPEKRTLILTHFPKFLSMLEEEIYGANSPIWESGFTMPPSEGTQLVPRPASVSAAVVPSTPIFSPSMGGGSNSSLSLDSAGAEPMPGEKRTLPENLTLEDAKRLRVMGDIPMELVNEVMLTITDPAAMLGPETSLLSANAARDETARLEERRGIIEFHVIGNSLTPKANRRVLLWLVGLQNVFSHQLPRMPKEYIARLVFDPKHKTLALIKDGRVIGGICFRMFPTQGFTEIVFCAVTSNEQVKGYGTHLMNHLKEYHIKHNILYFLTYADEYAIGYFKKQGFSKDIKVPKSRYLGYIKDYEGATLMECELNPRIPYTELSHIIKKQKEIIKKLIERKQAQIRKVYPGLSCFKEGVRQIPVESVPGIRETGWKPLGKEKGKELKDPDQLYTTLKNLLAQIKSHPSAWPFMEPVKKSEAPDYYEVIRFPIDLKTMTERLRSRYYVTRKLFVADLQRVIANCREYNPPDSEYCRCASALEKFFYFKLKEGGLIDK
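GCN5L2 (20nM final) in 50mM HEPES, 0.1mM EDTA pH 7.5, 0.01% Tween-20 was preincubated 15 min at room temperature with compound, then given ThioGlo1 (50uM), H3(1-25) peptide (75uM) and acetyl-CoA (70uM); CoA-thiol fluorescence (Ex340/Em540) was read at 0 and 20 min.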
PLK1 PBD inh = inhibitors of human PLK1 polo-box domain binding. P53350. Plk1 PBD binding of FITC phosphopeptide, fluorescence polarization. Potency, µM, without a hit: max response, negative = inhibition, most hits filed as inhibitors. 360,000 tested, 2.8% active. AID 720504; also: potency is read from the fitted curve at half-maximal effect; series mostly up to about 57 µM; % is scaled to controls: 0 for no effect and ±100 for the full control effect; nearly all actives have a fitted effect of over 65% in size
VDR inh = vitamin D3 receptor (human) inhibition; 400,000 tested, 0.93% active; Potency, µM, for the others: max response, negative = inhibition, hits mostly inhibitors; VDR-SRC2-3 peptide fluorescence polarization, 2 h; also: potency is read from the fitted curve at half-maximal effect; % is scaled to controls: 0 for no effect and ±100 for the full control effect
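Reagent solutions, kept cold and dark, are dispensed first; compounds are then pinned in at 23 nl, plates briefly spun, and incubated 2 h at ambient temperature. Inhibition of VDR–SRC2-3 peptide binding is read by fluorescence polarization.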
Rango complex inh = prevents formation of the Rango-importin beta complex; AID 540263; Rango CFP/YFP FRET sensor + importin beta, 45 min; 340,000 tested, 0.031% active; Q14974; Potency, µM (doses to about 92.2 µM), without a hit: at the highest dose inhibition of complex formation; calls by dose curve;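 also: potency is read from the fitted curve at half-maximal effect; 0% = DMSO wells and 100% = buffer wells lacking importin beta; nearly all actives have a fitted effect of over 15% in size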
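FRET biosensor (snurportin 1 IBB flanked by EYFP and cerulean), 50 nM, with compound 5 min, then 0.125 microM importin beta in PBS, 1 mM DTT, 0.02% Tween-20, 0.1% BSA. CFP/YFP ratio read after 45 min at room temperature; pre-read flags interference.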
PI5P4Ka inh = blocks human PI5P4K alpha kinase activity. max response, %. PI5P4Kalpha enzyme, ADP-Glo luminescence, 60 min; hits give low values. P48426. 330,000 tested, 1.2% active. AID 652105; active = max response of -50% or lower; inconclusive = between -30% and -50%; inactive = -30% or higher; also: value at the top dose of about 77 µM; % is scaled to controls: 0 for no effect and ±100 for the full control effect
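qHTS, 1536-well: enzyme/substrate mix, compound by pin tool, 5 microM ATP final; RT 60 min; ADP-Glo reagents 1 (45 min) then 2 (30 min); luminescence.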
ADP-Glo counter = interferes with ADP-Glo detection without enzyme present; shares compounds with PI5P4Ka inh; ADP-Glo detection counter-screen, luciferase luminescence, no enzyme; Potency, µM (top dose mostly 76.9 µM), inactives show at the highest dose activity change, negative = inhibition, hits mostly inhibitors; 1,100 tested, under 10 active; AID 743285
Starred values were filed as active, the others as inactive; ? = inconclusive; nt = no result shown. Unless noted, calls follow the shape of the dose curve; as a rule, active = well fitted curve in the direction sought with a large enough effect; inconclusive = small, poorly fitted or top-dose-only effect, or another doubt; inactive = no such curve, though single readings can be large; an effect the other way counts as inactive or inconclusive.

SMILES	Rango dissoc inh	KAT2A inh	PLK1 PBD inh	VDR inh	Rango complex inh	PI5P4Ka inh	ADP-Glo counter
COc1ccc(S(=O)(=O)Nc2ccc3c(c2)CCC3)cc1	-6.7%	-8.4%	3.77µM*	44.7µM*	1.4%	-67.3*	-4.0%
CC(C)N1C(=O)S/C(=C\c2ccc(-c3ccc(Cl)c(C(=O)O)c3)o2)C1=O	?	-22.7%	?	?	?	-29.9	nt
Cc1ccn2c(=O)nc(SCC(=O)NCc3ccccc3Cl)nc2c1	-8.6%	-17.4%	-11.0%	-4.9%	?	-58.8*	-4.1%
COc1cc(NC(=O)CCc2nnc3ccc(N4CCN(c5cccc(OC)c5)CC4)nn23)cc(OC)c1	-8.3%	5.8%	4.1%	-7.3%	-0.7%	0.8	nt
O=C(O)c1ccc(Nc2nc3ccccc3nc2NS(=O)(=O)c2cccs2)cc1	2.7%	-9.3%	?	-10.8%	1.2%	?	-8.0%
O=C(NCc1ccccc1)C(c1ccccc1)n1c(=O)c(-c2ccco2)nc2ccccc21 (stereo not drawn)	nt	nt	?	nt	nt	-63.8*	-3.8%
Cc1cc2nc(-c3ccco3)c(Cc3cccc(Cl)c3)n2c(C)c1Br	nt	nt	?	nt	nt	-56.0*	-1.2%
O=C(Cn1cc(COc2ccc(Br)cc2[N+](=O)[O-])nn1)c1ccc(O)cc1	-4.0%	nt	26.7µM*	-29.0%	1.1%	-57.1*	-8.1%
Cc1ccc(NS(=O)(=O)c2ccc3c(c2)NC(=O)CO3)c(C)c1	-14.9%	-15.5%	-4.6%	-19.5%	-2.5%	0.9	nt
O=C(CCC1N=C2c3ccccc3N=C(SCc3ccccc3F)N2C1=O)NCc1ccccc1 (stereo not drawn)	nt	-0.3%	nt	11.4%	nt	nt	nt
Cc1cccc(NC(=O)c2oc3ccccc3c2NC(=O)Cc2coc3cc(C)cc(C)c23)c1	nt	-5.5%	nt	9.7%	nt	nt	nt
N#C/C(=C\c1cccc(O)c1)C(=O)N1CCCCC1	-0.9%	-7.8%	-8.4%	-22.8%	-5.6%	-0.9	nt
O=C(c1ccc(-c2ccc([N+](=O)[O-])cc2)o1)N1CCN(S(=O)(=O)c2cccs2)CC1	17.3%	-9.7%	0.1%	-2.4%	?	-51.3*	-9.1%
CC1C(=O)N2CCCc3cc(S(=O)(=O)Nc4ccc(Br)cc4F)cc1c32 (stereo not drawn)	nt	-10.9%	nt	-3.7%	nt	nt	nt
COc1cc(C(=O)Nc2nnc(CC(C)C)s2)c([N+](=O)[O-])cc1OC	-7.3%	-6.5%	-10.8%	1.4%	-6.0%	-0.4	nt
CCN(CC)c1ccc(C=C2SC(=S)NC2=O)cc1	?	nt	50.1%	?	?	?	nt
CCCCC1=CC2=CC(=O)C(C)(OC(=O)C3CCCC3)C(=O)C2=CO1 (stereo not drawn)	?	-3.7%	?	-17.6%	?	-73.5*	-8.9%
COc1ccc(C(CC(=O)N2CCCCC2)c2c(OC)cc(OC)c3c(-c4ccccc4)cc(=O)oc23)cc1 (stereo not drawn)	-2.8%	-13.8%	?	2.8%	?	-80.8*	4.5%
CC(C)(C)C(=O)Cn1ncc(Cl)c(Cl)c1=O	4.0%	-1.4%	-13.6%	9.3%	0.7%	0.8	nt
COc1ccccc1N(CC(=O)NCc1ccco1)S(=O)(=O)c1ccc(C)cc1	-5.3%	-25.1%	26.7µM*	-13.3%	-4.6%	-79.6*	-1.7%
CC(=O)Nc1cccc2cc(O)ccc12	6.1%	nt	-21.9%	-10.5%	2.2%	-63.4*	3.4%
CC(C)Cc1ccc(CN2C(C)C(=O)N(Cc3cn(Cc4ccco4)nn3)CCS2(=O)=O)cc1 (stereo not drawn)	nt	nt	?	nt	nt	-64.5*	-4.5%
Nc1nc(Nc2ccccc2F)sc1C(=O)c1ccccc1	0.1%	-17.1%	-3.0%	2.5%	-1.8%	-90.8*	0.6%
CCCCNC(=O)C1(C)CCC(=O)N1c1cc(C(C)(C)C)nn1C (stereo not drawn)	nt	nt	-3.8%	nt	nt	4.4	2.2%
COc1ccc2[nH]c(=O)c(CN(Cc3nnnn3Cc3ccco3)C3CCCCC3)cc2c1	-28.9%	-20.2%	?	79.4µM*	?	-59.1*	-4.1%
SMILES	Rango dissoc inh	KAT2A inh	PLK1 PBD inh	VDR inh	Rango complex inh	PI5P4Ka inh	ADP-Glo counter
Cc1cccc2cc(CN(Cc3cccnc3)C(=S)NCCCN(C)C)c(=O)[nH]c12	8.1%	0.2%	9.47µM*	?	0.2%	-52.9*	-2.6%
COc1ccc(CNCCCSc2nnnn2C)c(OC)c1	nt	-2.8%	nt	23.5%	nt	nt	nt
COc1ccc2c(CC(=O)OCC(=O)Nc3cccc(C)c3)coc2c1	9.8%	-16.6%	-3.7%	-18.6%	-2.0%	-56.3*	-0.4%
O=C(NCc1ccco1)c1ccc([N+](=O)[O-])o1	9.7%	-18.7%	?	-14.5%	-3.5%	-63.5*	0.9%
O=S(=O)(c1ccc2c(c1)CCCC2)N1CCN(c2nc(-c3ccccc3)nc3ccccc23)CC1	nt	nt	nt	-1.5%	nt	nt	nt
O=C(CSC1=NCCS1)NCc1ccco1	1.2%	1.6%	2.99µM*	20µM*	0.3%	-53.7*	0.6%
COc1ccc2sc(-c3ccc(S(C)(=O)=O)cc3)c(C#CCO)c2c1	-7.5%	-19.3%	-14.0%	13.8%	-0.3%	-28.3	nt
Cc1ccc(C(C)C)c(OCC(=O)N2CCC(c3nc4ccccc4o3)CC2)c1	nt	-16.3%	nt	8.8%	nt	nt	nt
CC(C)c1ccc(Nc2ncnc3c2nc2n3CCCC2)cc1	nt	-7.1%	nt	16.2%	nt	nt	nt
CC(=O)c1ccc(NC(=S)N2CCN(c3cccc(Cl)c3)CC2)cc1	1.1%	-8.7%	-5.9%	-0.1%	-3.6%	-0.7	nt
CC[C@H](C)[C@H](NC(=O)[C@H](C)NC(=O)[C@H](Cc1cnc[nH]1)NC(=O)[C@@H]1CCCN1C(=O)CNC(=O)[C@H](CC(C)C)NC(=O)[C@H](CC(C)C)NC(=O)[C@H](Cc1ccc(O)cc1)NC(=O)CNC(=O)[C@H](C)NC(=O)[C@H](CO)NC(=O)[C@H](CC(N)=O)NC(=O)[C@H](CC(C)C)NC(=O)[C@@H](NC(=O)[C@H](Cc1c[nH]c2ccccc12)NC(=O)CN)[C@@H](C)O)C(=O)N[C@@H](CC(=O)O)C(=O)N[C@@H](CC(N)=O)C(=O)N[C@@H](Cc1cnc[nH]1)C(=O)N[C@@H](CCCNC(=N)N)C(=O)N[C@@H](CO)C(=O)N[C@@H](Cc1ccccc1)C(=O)N[C@@H](CO)C(=O)N[C@@H](CC(=O)O)C(=O)N[C@@H](CCCCN)C(=O)N[C@@H](Cc1cnc[nH]1)C(=O)NCC(=O)N[C@@H](CC(C)C)C(=O)N[C@H](C(N)=O)[C@@H](C)O	nt	-24.1%	nt	4.3%	nt	nt	nt
COc1ccccc1Nc1ccc2c(O)cc(S(=O)(=O)O)cc2c1	19.0%	nt	10.6µM*	?	-2.2%	-101.7*	2.4%
O=C(CSC1=NS(=O)(=O)c2cc(F)ccc2N1)Nc1ccccc1	5.3%	1.2%	-10.3%	-8.1%	-1.1%	0.0	nt
O=C(NCCN1CCN(c2ccccc2)CC1)C1CCCN(S(=O)(=O)c2cnc[nH]2)C1 (stereo not drawn)	16.9%	-1.5%	-7.3%	-8.2%	6.5%	-61.5*	3.5%
Cc1ccc(-c2csc(NC(=O)Cc3ccc(F)cc3)n2)o1	-12.2%	-25.3%	23.8µM*	?	-1.3%	-56.4*	3.8%
O=C(NC1CCCCC1)C(c1ccnc2ccccc12)n1c(=O)c(-c2ccco2)nc2ccccc21 (stereo not drawn)	nt	nt	-14.0%	nt	nt	-78.1*	-4.9%
COc1cc(-c2nnc(SCCOc3ccc(Cl)cc3)o2)cc(OC)c1OC	nt	-3.8%	nt	17.1%	nt	nt	nt

Screens as filed in PubChem BioAssay.
